E coli growth-1 – counter-screen for AddAB inhibitors: E. coli growth inhibition. E. coli V3065 growth, OD600 absorbance, 18 h. inhibition, % at 11.9 µM. hit rate 0.27% among 330,000. AID 449728;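 active means inhibition above the campaign's mean inhibition across all tested compounds plus 3 SD, cut at about 9.9% in these data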;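 further: uninfected addAB+ strain grown without phage in ampicillin broth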
Tat transport – E. coli Tat transport inhibition | inhibition, % at 10 µM | hit rate 0.036% among 340,000 | E. coli MC4100 TorA-mCherry Tat export, fluorescence;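 active means mean replicate inhibition at least 50% and at least half of replicates individually reaching 50%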;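 further: exported cargo escapes ClpAP degradation while cytoplasmic cargo is degraded and loses fluorescence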
E coli growth-2 – inhibitors of Escherichia coli growth; AID 1053175; hit rate 0.21% among 330,000; OD600 absorbance (concentration not given with the values); OD600, 23 h; active compounds read low;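 active means OD600 absorbance below the run mean of sample wells minus 3.6 SD, in any replicate, cut at about 0.56 in these data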
AddAB inh – less growth of phage-infected E. coli with AddAB | E. coli expressing H. pylori AddAB, absorbance growth | inhibition, % at 11.9 µM | AID 435030 | hit rate 0.29% among 330,000; in the data active means inhibition above about 12%
phage Ecoli inh – E. coli growth loss with phage present | growth absorbance | inhibition, % at 11.9 µM | hit rate 0.26% among 360,000; in the data active means inhibition above about 11%
AddAB conf – growth loss of T4-infected E. coli expressing H. pylori AddAB, confirmed; AID 488942; hit rate 64% among 880; shares compounds with AddAB inh; E. coli V3065 expressing H. pylori AddAB, T4 phage, OD; T4 phage with gene 2 nonsense mutations; inhibition, % at 11.9 µM;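 active means mean inhibition above a set limit taken from the earlier primary screen, cut at about 13% in these data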;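 further: higher means less bacterial growth since AddAB block lets phage replicate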
RecBCD counter – reduces growth of phage-infected RecBCD+ E. coli, AddAB inhibitor counter-screen; AID 488955; E. coli V66 + mutant T4 phage, OD growth; inhibition, % at 11.9 µM; hit rate 73% among 880; shares compounds with AddAB inh;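 active means mean inhibition above the mean of solvent-only control wells plus 3 SD, cut at about 4% in these data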;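 further: optical density read after an 18 h incubation at 37 °C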
bact viab count – counter-screen for AddAB inhibitors: inhibitors of bacterial viability; hit rate 35% among 880; shares compounds with AddAB inh; AID 488956; absorbance (AddAB counterscreen); inhibition, % at 11.9 µM; in the data active means inhibition above about 25%
Numbers stand for hits; - = inactive; . = no result shown. Most compounds without a hit are left out; they make up all but 0.5% or so of the library.

SMILES | E coli growth-1 | Tat transport | E coli growth-2 | AddAB inh | phage Ecoli inh | others
CCCNC(=O)N1C2CCC1C(C(=O)OC)=C(c1ccc(C(C)=O)cc1)C2 (stereo not given) | . | . | - | . | .
Cc1[nH]c2ccc(OC(F)(F)F)cc2c1CCNCc1ccc(Cl)cc1 | . | - | 0.5 | . | -
CCN1/C(=C\C=C\C2=[N+](CC)c3ccccc3C2(C)C)C(C)(C)c2ccccc21 | 30 | - | 0.53 | 35 | . | AddAB conf=51;RecBCD counter=23;bact viab count=46
C[C@@H]1O[C@@H](O[C@H]2C[C@@H](O)[C@]3(CO)[C@H]4[C@H](O)C[C@]5(C)[C@@H](C6COC(=O)C6)CC[C@]5(O)[C@@H]4CC[C@]3(O)C2)[C@H](O)[C@H](O)[C@H]1O (stereo not given in full) | 96 | - | . | 98 | - | AddAB conf=-;RecBCD counter=-;bact viab count=-
COc1cc(C=C[N+](=O)[O-])ccc1O | . | . | - | . | .
O=[N+]([O-])c1c(Cl)c(Cl)c(Cl)c(Cl)c1Cl | . | - | . | . | -
Cc1cc(O)ccc1Cl | . | . | . | . | -
CCOc1ccc(N2C(=O)NC(=O)C(=Cc3ccc(N4CCCCC4)o3)C2=O)cc1 | . | . | - | . | .
CN(C)c1ccc(/C=C/c2cc[n+](C)c3ccccc23)cc1 | . | - | . | . | -
CCC(C)NC(=O)CCC(=O)OC1O[C@H]2OC3(C)CC[C@H]4[C@H](C)CCC(C1C)C24OO3 (stereo not given in full) | . | - | 0.5 | . | -
O=C1NC(=O)N(c2ccc3c(c2)OCO3)C(=O)C1=Cc1ccc(N2CCCC2)o1 | . | . | - | . | .
O=C1C=CC(=O)C2C1C1(Cl)C(Cl)=C(Cl)C2(Cl)C1(Cl)Cl (stereo not given) | . | - | 0.51 | . | -
COC(=O)C1=C(c2ccccc2)CC2CCC1N2C(=O)N1CCC(C)CC1 (stereo not given) | . | . | - | . | .
Oc1ccc2c3c1OC1c4oc5ccccc5c4C[C@@]4(O)C(C2)N(CC2CC2)CC[C@]314 (stereo not given in full) | . | . | - | . | .
COC(=O)C1=COC(C)C2CN3CC[C@]4(C(=O)Nc5ccccc54)C3CC12 (stereo not given in full) | . | . | - | . | .
CC1CCCN(c2ccc(C(=O)N3CCC4(CC3)OCCO4)cc2[N+](=O)[O-])C1 (stereo not given) | - | - | . | - | -
Oc1c(Cl)c(Cl)c(Cl)c(Cl)c1Cl | 11 | - | - | 13 | 12 | AddAB conf=-;RecBCD counter=17;bact viab count=-
Cc1nn(Cc2ccccc2)c(C)c1C(=O)NCc1ccccc1 | - | 55 | - | - | -
C[C@@H]1CC[C@H]2[C@@H](C)C(=O)O[C@@H]3O[C@@]4(C)CC[C@@H]1[C@]32OO4 | - | - | 0.45 | - | -
CN(C)c1ccc(C=Cc2cc[n+](C)c3ccccc23)cc1 | . | . | 0.39 | . | .
Nc1cc(Cl)c2nonc2c1[N+](=O)[O-] | - | - | 0.44 | - | -
COC(=O)C1=C(c2cc3ccccc3o2)CC2CCC1N2C(=O)N1CCC(O)CC1 (stereo not given) | . | . | - | . | .
c1ccc2c(c1)[IH]c1ccccc1-2 | . | - | . | . | 101
O=C(c1ccc(N2CCCCC2)c([N+](=O)[O-])c1)N1CCC2(CC1)OCCO2 | - | - | 0.52 | - | -
Oc1ccc(Cl)c(Cl)c1Cl | - | - | 0.52 | - | -
CCC(C)C(NC(=O)CCCNC(=O)CCC(=O)OC1O[C@H]2OC3(C)CC[C@H]4[C@H](C)CCC(C1C)C24OO3)C(=O)O (stereo not given in full) | - | - | . | - | -
Cc1ccc(-c2nc(N3CCOCC3)s[n+]2-c2ccccc2)cc1 | - | - | 0.51 | - | -
COC(=O)C1=C(c2ccccc2OCc2ccccc2)CC2CCC1N2C(=O)NCCOc1ccc(OC)cc1 (stereo not given) | . | . | - | . | .
COc1ccc(N2C(=O)NC(=O)/C(=C\c3ccc([N+](=O)[O-])s3)C2=O)cc1 | - | - | 0.47 | - | -
C=C(C)C1C2OC(=O)C1[C@]1(O)CC3O[C@]34C(=O)OC2[C@]14C (stereo not given in full) | . | . | - | . | .

Compound activity: PubChem, several laboratories
